Test systems include SR leukemia; RPMI-8226 leukemia; OVCAR-8 ovarian; OVCAR-5 ovarian; OVCAR-4 ovarian; SK-OV-3 ovarian; IGROV1 ovarian; HS 578T breast; NCI/ADR-RES ovarian; OVCAR-3 ovarian.
Assay in all cases: NCI-60 one-dose screen, 48 h (100 = growth as untreated, 0 = no growth, -100 = all killed)
Conditions in all cases: 10 µM unless noted

SMILES strings stand for the structures. About 83,000 compounds went through this panel and 20% of them were active in at least one assay; those are over-represented in the sample as a whole.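 Single-dose data. Exposure time 48 hours. Values below 10 considered active.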 Values without a mark were called inactive. Calls of active or inactive are those of the source.

As to `CC(=O)O[C@H]1Cc2c([nH]c3ccccc23)[C@@H](c2ccc(Cl)cc2)N1C(=O)CCNC(C)(C)C`, the growth was 3.79% (active) in the experiment on SR leukemia; 44.2% in the experiment with RPMI-8226 leukemia; 83.4% in the experiment with OVCAR-8 ovarian; 59.6% in the experiment on OVCAR-5 ovarian; 64.6% in the experiment on OVCAR-4 ovarian; 90.5% in the experiment on SK-OV-3 ovarian. In addition, the growth with IGROV1 ovarian is 24.6%; in the experiment with HS 578T breast it was 62.3%; in the experiment on NCI/ADR-RES ovarian it was 91.8%.

On to `O=C(Nc1ccc(Cl)cc1)c1cc(NCc2cc(O)ccc2O)ccc1O`, for which the growth with SR leukemia was 9.06% (active); in the experiment on RPMI-8226 leukemia, 4.92% (active); in the experiment on OVCAR-8 ovarian it was 70.4%; in the experiment with OVCAR-5 ovarian it was 116%; in the experiment on OVCAR-4 ovarian, 80.5%; in the experiment on SK-OV-3 ovarian, 103%. For the same molecule, the growth was 84.2% with IGROV1 ovarian, 90% in the experiment on HS 578T breast and 82.9% with NCI/ADR-RES ovarian.

For the molecule `CC(=O)Nc1cccc(-c2ccc3c(c2)NC(=O)/C3=C\c2ccc[nH]2)c1`, the growth in the experiment on SR leukemia is 9.65% (active); in the experiment on RPMI-8226 leukemia it was 15.8%; in the experiment with OVCAR-8 ovarian it was 56.4%; in the experiment on OVCAR-5 ovarian, 38.4%; in the experiment on OVCAR-4 ovarian, 53.1%; in the experiment with SK-OV-3 ovarian it was 48.8%. In addition, the growth is 43.4% in the experiment with IGROV1 ovarian, 69.6% in the experiment with OVCAR-3 ovarian, 64.6% with HS 578T breast and 49.6% with NCI/ADR-RES ovarian.

As to `N#C/C(=C\c1ccc([N+](=O)[O-])s1)c1nc2cc(Br)ccc2s1`, the growth is -18.3% (active) in the experiment on SR leukemia; -43.5% (active) with RPMI-8226 leukemia; -19.7% (active) in the experiment on OVCAR-8 ovarian; 20.5% in the experiment on OVCAR-5 ovarian; -11.6% (active) in the experiment on OVCAR-4 ovarian; 10.1% with SK-OV-3 ovarian. The growth is -32.7% (active) in the experiment with IGROV1 ovarian, -28.6% (active) in the experiment on OVCAR-3 ovarian and -28.5% (active) in the experiment on NCI/ADR-RES ovarian.

On to `CCN(Cc1ccccc1)c1ccc(C=O)cc1`, for which the growth was 90.3% in the experiment with SR leukemia; 90.4% with RPMI-8226 leukemia; 97.8% in the experiment with OVCAR-8 ovarian; 93.1% in the experiment with OVCAR-5 ovarian; 85.8% in the experiment with OVCAR-4 ovarian; 103% in the experiment with SK-OV-3 ovarian. The growth in the experiment with IGROV1 ovarian was 96.1%; with HS 578T breast, 120%; in the experiment with NCI/ADR-RES ovarian it was 101%.

For the molecule `COC(=O)/C=C1\S/C(=N\NC(=O)c2cc3ccc2/C=C\c2ccc(cc2)/C=C\3)N(Cc2ccccc2)C1=O`, the growth in the experiment on SR leukemia was -14.7% (active); with RPMI-8226 leukemia, -47% (active); in the experiment with OVCAR-8 ovarian it was 71.6%; with OVCAR-5 ovarian it was 65.3%; with OVCAR-4 ovarian it was 44.6%; with SK-OV-3 ovarian, 133%. Also, the growth in the experiment with IGROV1 ovarian was 42.3%; in the experiment with OVCAR-3 ovarian, 20.3%; with HS 578T breast it was 87.4%; in the experiment on NCI/ADR-RES ovarian, 70.4%.

With `COc1ccc(C(=O)C2C(C#N)C(C#N)C3c4ccccc4C=CN23)cc1` (stereo unspecified), the growth in the experiment with SR leukemia was 105%; in the experiment on RPMI-8226 leukemia, 73.1%; with OVCAR-8 ovarian, -4.32% (active); with OVCAR-5 ovarian it was 101%; in the experiment with OVCAR-4 ovarian, 62.9%; in the experiment on SK-OV-3 ovarian, 93.6%. The values for the growth with IGROV1 ovarian, in the experiment on HS 578T breast and with NCI/ADR-RES ovarian were 81%, 95.1% and 87.9%, respectively.

Consider `O=C(N/N=C/c1cc2ccccc2n2nnnc12)Nc1ccccc1`, for which the growth in the experiment with SR leukemia is 87.4%; in the experiment on RPMI-8226 leukemia, 101%; in the experiment with OVCAR-8 ovarian, 103%; in the experiment with OVCAR-5 ovarian, 106%; with OVCAR-4 ovarian, 108%; in the experiment with SK-OV-3 ovarian it was 112%. The growth in the experiment on IGROV1 ovarian is 112%; in the experiment with HS 578T breast, 109%; with NCI/ADR-RES ovarian it was 105%.

As for `COc1cc2c(c(O)c1Cl)C(=O)c1c(O)cc(C[C@H](C)O)cc1[C@H]2[C@H]1c2cc(C[C@H](C)O)cc(O)c2C(=O)c2c1cc(OC)c(Cl)c2O`, the growth was 12.3% in the experiment with SR leukemia; 14.1% in the experiment on RPMI-8226 leukemia; 12.8% with OVCAR-8 ovarian; 8.75% (active) in the experiment with OVCAR-5 ovarian; 12.7% in the experiment on OVCAR-4 ovarian; 8.1% (active) with SK-OV-3 ovarian. The figures for the growth with IGROV1 ovarian, with HS 578T breast and in the experiment on NCI/ADR-RES ovarian were 10.4%, 11% and 71.3%, respectively.

On to `C=C1C(=O)O[C@H]2[C@H]1CC/C(CNC(=O)C(C)c1ccc(CC(C)C)cc1)=C\CC[C@@]1(C)O[C@@H]21` (stereo partly specified), for which the growth with SR leukemia was 8.13% (active); with RPMI-8226 leukemia, -21% (active); in the experiment on OVCAR-8 ovarian it was -32.5% (active); in the experiment on OVCAR-5 ovarian it was 57.3%; in the experiment with OVCAR-4 ovarian it was 29.3%; with SK-OV-3 ovarian it was 88.1%. Also, the growth is -36% (active) in the experiment on IGROV1 ovarian, -87.9% (active) in the experiment with OVCAR-3 ovarian, 25.4% in the experiment with HS 578T breast and 55.3% in the experiment with NCI/ADR-RES ovarian.

In the case of `C=CC(=O)N[C@@H](/C=C/C(=O)OCC)Cc1ccc(-c2cc(Cl)cc(Cl)c2)cc1`, the growth is 7.26% (active) with SR leukemia; -2.44% (active) with RPMI-8226 leukemia; 16.8% with OVCAR-8 ovarian; 55.8% in the experiment on OVCAR-5 ovarian; 10.7% in the experiment on OVCAR-4 ovarian; 26.7% with SK-OV-3 ovarian. Also, the growth was 36.2% in the experiment on IGROV1 ovarian, 40.3% in the experiment with HS 578T breast and 8.7% (active) with NCI/ADR-RES ovarian.

Consider `CN[C@@H](C)C(=O)N[C@H]1CCS[C@H]2CC(C)(C)[C@@H](C(=O)N[C@H]3c4ccccc4C[C@H]3OCC#CC#CCO[C@@H]3Cc4ccccc4[C@@H]3NC(=O)[C@H]3N4C(=O)[C@@H](NC(=O)[C@H](C)NC)CCS[C@H]4CC3(C)C)N2C1=O`, for which the growth in the experiment on SR leukemia is 36.1%; in the experiment on RPMI-8226 leukemia it was 71.2%; in the experiment with OVCAR-8 ovarian, 77.3%; in the experiment with OVCAR-5 ovarian it was 109%; with OVCAR-4 ovarian it was -33.1% (active); in the experiment with SK-OV-3 ovarian, -71.6% (active). The growth in the experiment with IGROV1 ovarian is 116%; in the experiment with OVCAR-3 ovarian, 86.2%; with HS 578T breast, 82.2%; in the experiment with NCI/ADR-RES ovarian, 109%.

For `CC(=O)N1c2ccccc2NC2=C(C(=O)NC2(C)C)C1c1ccco1` (stereo unspecified), the growth with SR leukemia was 29.1%; in the experiment with RPMI-8226 leukemia it was 63.1%; with OVCAR-8 ovarian, 100%; with OVCAR-5 ovarian, 95.1%; in the experiment on OVCAR-4 ovarian it was 93.8%; in the experiment on SK-OV-3 ovarian, 95.6%. For the same molecule, the growth with IGROV1 ovarian was 56.7%; in the experiment with HS 578T breast, 83.3%; in the experiment on NCI/ADR-RES ovarian, 102%.

For `COc1cc2nc(-c3ccc(C(F)(F)F)cc3)cc(OCCCN3CCOCC3)c2cc1OC`, the growth with SR leukemia is 16.5%; in the experiment with RPMI-8226 leukemia, 10.8%; with OVCAR-8 ovarian, 41.6%; with OVCAR-5 ovarian, 45.8%; in the experiment on OVCAR-4 ovarian, 52.8%; with SK-OV-3 ovarian, 70.3%. Besides, the growth with IGROV1 ovarian is 36.4%; in the experiment on OVCAR-3 ovarian, 61.6%; in the experiment on HS 578T breast, 54.7%; with NCI/ADR-RES ovarian it was 40.4%.

The record behind these values is PubChem BioAssay (NCI).
